Screen size: about 400,000 compounds; about 2,100 (0.53%) were called active. Another 14% or so got no clear call; they are omitted. The rule behind the calls is not given here. For the sample, actives were picked, then their nearest neighbours and some compounds at random.
These molecules were tested against Ataxin-2 (Homo sapiens) (UniProt Q99700) (assay: qHTS for Inhibitors of ATXN expression.).
Chain of Ataxin-2 (Homo sapiens) (Q99700 whole entry): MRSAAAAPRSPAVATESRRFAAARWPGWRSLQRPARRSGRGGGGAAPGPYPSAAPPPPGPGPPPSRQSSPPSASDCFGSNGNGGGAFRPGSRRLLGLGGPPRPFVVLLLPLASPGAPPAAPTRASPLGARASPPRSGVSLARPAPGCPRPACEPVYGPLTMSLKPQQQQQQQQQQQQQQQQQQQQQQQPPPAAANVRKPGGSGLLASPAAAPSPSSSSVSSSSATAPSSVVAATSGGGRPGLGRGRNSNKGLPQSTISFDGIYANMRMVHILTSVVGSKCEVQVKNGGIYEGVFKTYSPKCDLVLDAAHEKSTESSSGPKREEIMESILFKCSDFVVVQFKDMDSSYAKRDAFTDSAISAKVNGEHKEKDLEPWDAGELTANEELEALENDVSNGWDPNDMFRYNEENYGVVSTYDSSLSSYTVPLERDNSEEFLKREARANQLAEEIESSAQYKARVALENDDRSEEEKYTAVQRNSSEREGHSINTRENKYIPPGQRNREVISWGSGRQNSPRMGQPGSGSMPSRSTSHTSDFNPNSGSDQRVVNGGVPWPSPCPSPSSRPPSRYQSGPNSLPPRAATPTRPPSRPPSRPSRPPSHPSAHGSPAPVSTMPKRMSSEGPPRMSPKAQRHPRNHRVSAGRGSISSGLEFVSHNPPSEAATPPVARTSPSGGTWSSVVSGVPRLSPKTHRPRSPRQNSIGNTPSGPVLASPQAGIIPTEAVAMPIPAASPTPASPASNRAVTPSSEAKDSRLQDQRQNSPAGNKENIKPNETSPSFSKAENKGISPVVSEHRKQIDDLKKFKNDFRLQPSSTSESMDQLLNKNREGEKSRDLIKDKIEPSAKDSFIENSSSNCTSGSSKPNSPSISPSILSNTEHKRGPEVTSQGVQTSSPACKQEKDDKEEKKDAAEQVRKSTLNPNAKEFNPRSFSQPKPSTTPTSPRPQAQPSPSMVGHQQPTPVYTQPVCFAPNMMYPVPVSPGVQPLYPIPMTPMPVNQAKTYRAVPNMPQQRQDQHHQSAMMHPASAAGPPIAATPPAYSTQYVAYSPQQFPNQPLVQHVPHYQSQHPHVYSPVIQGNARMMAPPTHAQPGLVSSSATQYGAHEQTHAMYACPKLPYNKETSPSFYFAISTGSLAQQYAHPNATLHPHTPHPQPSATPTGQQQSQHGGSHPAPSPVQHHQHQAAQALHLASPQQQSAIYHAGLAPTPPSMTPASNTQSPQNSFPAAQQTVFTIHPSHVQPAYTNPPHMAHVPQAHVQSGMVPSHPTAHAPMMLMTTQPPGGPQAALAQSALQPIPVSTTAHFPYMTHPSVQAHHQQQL
Format: functional
`Cn1c(COc2ccc(C(=O)O)cc2)nc2ccccc21` was tested, and the Potency was “inactive”. For `Cc1ccn2c(Nc3ccccc3C)c(-c3ccccn3)nc2c1`, the Potency was 15.8 µM (active). With `CCCCn1c(=N)n(CC(=O)c2ccc(Br)s2)c2ccccc21` the Potency was 39.8 µM (active). With `CCOC(=O)c1cnc2ccc(C)cc2c1N(C)Cc1ccccc1` the Potency was “inactive”. For `O=C1c2cccc3c(O)ccc(c23)C(=O)N1c1ccc(Cl)cc1`, the Potency was “inactive”. In the case of `C=Cc1ccc(Cn2c(C(=O)O)c(CNCCc3ccco3)c3ccc(C)cc32)cc1`, the Potency is reported as 22.4 µM (active). With `COc1ccc(Nc2ncc(F)c(N3CCOCC3)n2)cc1` the Potency was “inactive”. For `Cc1ccc(C(=O)OCC(=O)NCCc2ccccc2)cc1C`, the Potency was “inactive”. `Cc1cc(C)c(CN2CCN(CCCn3cnc(C(=O)Nc4ccc(C)c(C)c4)n3)CC2)c(C)c1` was tested, and the Potency was 35.5 µM (active). In the case of `CCCOC(=O)c1ccc(Oc2c(C)n[nH]c2-c2ccc(OCC)cc2O)cc1`, the Potency is reported as 31.6 µM (active). For `NSc1nc(N)c2nc(-c3ccccc3)c(-c3ccccc3)nc2n1`, the Potency was “inactive”. In the case of `CCN(CC)CC(=O)Nc1sc(C)c(C)c1C(=O)c1ccc(C)cc1`, the Potency is reported as “inactive”. In the case of `COC(=O)c1cc2c(=O)c3ccccc3oc2nc1/C=C/N(C)C`, the Potency is reported as “inactive”. With `Cc1c(Br)c(C(F)(F)F)nn1CC(=O)NCc1ccco1` the Potency was “inactive”. `COc1ccc(C(=O)Nc2ccc(S(=O)(=O)Nc3onc(C)c3C)cc2)c(OC)c1` was tested, and the Potency was “inactive”. For `COc1ccccc1NC(=O)Nc1nnc(Cc2ccc(F)cc2)s1`, the Potency was “inactive”. `CCCN(C(=O)CCl)C1=CCCCC1` was tested, and the Potency was 5.97 µM (active). `NC(Cc1ccccc1)c1csc(Nc2nncc3ccccc23)n1` (stereo unspecified) was tested, and the Potency was “inactive”. `COc1ccccc1-n1c([S-])c(C(=O)Nc2ccccc2C(F)(F)F)[n+]2ccc(C(=O)NCCO)cc12` was tested, and the Potency was “inactive”. With `COCCNc1nc(NCCOc2ccccc2)c2sc(-c3ccccc3)cc2n1` the Potency was 25.1 µM (active). For `CN(/N=C/c1ccc(O)cc1O)c1nc(-c2ccccc2)cc(-c2ccccc2)n1`, the Potency was 25.1 µM (active). `COc1ccc(CC2(CO)CCN(Cc3ccc4c(c3)CCO4)CC2)cc1` was tested, and the Potency was “inactive”. For `CCC(C)NC(=O)c1oc2ccc(S(=O)(=O)N3CCC4(CC3)OCCO4)cc2c1C` (stereo unspecified), the Potency was “inactive”. With `COc1ccccc1CNC(=O)CN1C(=O)c2cccc(N)c2C1=O` the Potency was “inactive”. For `CCN(C(=O)COC(=O)CCC(=O)c1ccc(Cl)cc1)c1c(N)n(Cc2ccccc2)c(=O)[nH]c1=O`, the Potency was “inactive”. For `COc1cc(/C=C(\C#N)c2nc3cc(C)ccc3[nH]2)ccc1OC(C)C`, the Potency was “inactive”. For `C/C(=N\NC(=O)CSCc1ccc([N+](=O)[O-])cc1)c1ccccc1`, the Potency was “inactive”. For `N=C1NC(=O)/C(=C/c2ccc(Br)cc2)S1`, the Potency was “inactive”. `COc1ccc(/C=N/NC(=O)c2ccncc2)cc1CN1CCOCC1` was tested, and the Potency was “inactive”. `C=C1CC(COc2cc(=O)oc3ccccc23)(c2ccccc2)OC1=O` (stereo unspecified) was tested, and the Potency was 39.8 µM (active). In the case of `CCOC(=O)Cc1csc(NS(=O)(=O)c2ccc(SC)cc2)n1`, the Potency is reported as “inactive”. In the case of `COC(=O)C1=CN(Cc2ccc(OC)c(OC)c2)C=C(C(=O)OC)C1c1cccc(OC)c1OC`, the Potency is reported as “inactive”. `CC(C)c1ccc(NC(=O)Nc2nc(C(N)c3ccccc3Cl)cs2)cc1` (stereo unspecified) was tested, and the Potency was 35.5 µM (active). With `CCCCCCCCN1C(=O)[C@H](CC(=O)NCc2cccs2)C[C@@]2(C(=O)OCC)CCCC=C12` the Potency was 39.8 µM (active). For `CC(=O)Nc1ccc2cc3ccc(NC(C)=O)cc3nc2c1`, the Potency was “inactive”. In the case of `Cc1cccc(OCCCC(=O)N2CCCCCC2)c1C`, the Potency is reported as “inactive”. With `COc1ccc(C23CC4CC(CC(C4)C2)C3)cc1C(=O)NCCN(C)C` the Potency was 22.4 µM (active). For `CCCCc1c(-c2ccc(OC)c(OC)c2)ncn1CCc1ccccc1OC`, the Potency was 22.4 µM (active). For `CCCCN(C)C(=O)c1ccc2c(c1)N(Cc1cccc(F)c1)C(=O)c1ccccc1S2`, the Potency was 25.1 µM (active). For `Cc1ccc(CNC(=O)CN(C)S(=O)(=O)c2ccc(F)cc2)cc1`, the Potency was “inactive”. In the case of `CCCN1CNc2c(c(=O)[nH]c(=S)n2CCc2ccccc2)C1`, the Potency is reported as “inactive”. `COc1ccccc1NC(=O)c1sc2nc(C)cc(C)c2c1N` was tested, and the Potency was “inactive”. With `NNC(=O)c1oc2nc(-c3ccccc3)cc(-c3ccccc3)c2c1N` the Potency was “inactive”. In the case of `CC(OC(=O)Cn1cnc2c1c(=O)n(C)c(=O)n2C)C(=O)Nc1ccc(Cl)cc1` (stereo unspecified), the Potency is reported as “inactive”. `COC(=O)C1=C(C)N(Cc2ccccc2)C(NCC(C)C)=N[C@H]1c1cccc(F)c1` was tested, and the Potency was 31.6 µM (active). For `N#Cc1c2ccc(O)cc2n2ccccc12`, the Potency was “inactive”. With `CCCSC(=S)c1c(C)nn(-c2ccccc2)c1O` the Potency was 22.4 µM (active). `Cc1ccc(S(=O)(=O)c2ccc([N+](=O)[O-])cn2)cc1` was tested, and the Potency was 39.8 µM (active). For `N=c1n(Cc2ccccc2)c2ccccc2n1CC(O)COc1ccc(Cl)cc1Cl` (stereo unspecified), the Potency was 37.7 µM (active). With `COc1ccc(/C=C/CN2CCCC(CCC(=O)NCc3ccc(F)c(F)c3)C2)cc1` (stereo unspecified) the Potency was “inactive”. With `CC1(C(=O)Nc2cccc3ccccc23)CC1(Br)Br` (stereo unspecified) the Potency was “inactive”. In the case of `C=CS(=O)(=O)c1c2cc(OC)ccc2nc2ccc(OC)cc12`, the Potency is reported as “inactive”. `CC(=O)Nc1scc(C)c1-c1nc2ccccc2s1` was tested, and the Potency was “inactive”. For `O=C(O)c1cc(-c2c[nH]c3ccccc23)nc2ccc3ccccc3c12`, the Potency was “inactive”. In the case of `COc1ccc(N2C(=O)CC(N3CCN(c4ccccc4)CC3)C2=O)cc1` (stereo unspecified), the Potency is reported as “inactive”. With `Cc1ccc(Nc2ncc(C(=O)N3CCN(c4ccc(F)cc4)CC3)c3ccccc23)cc1Cl` the Potency was “inactive”. For `Cc1ccc(Nc2nc(-c3ccc(O)cc3O)cs2)nc1`, the Potency was 44.7 µM (active). `Cc1nccc2cc3[nH]c4ccccc4c3cc12` was tested, and the Potency was “inactive”. `COC(=O)c1ccc(C(=O)OC)c(NC(=O)Cc2cccs2)c1` was tested, and the Potency was “inactive”. With `CCOc1cc(CNc2ccc(O)cc2)cc(Br)c1OCc1ccccc1` the Potency was 20 µM (active). `N#Cc1c(N)n(-c2ccc(C(=O)O)cc2)c2nc3ccccc3nc12` was tested, and the Potency was “inactive”.

Source: ChEMBL document CHEMBL1201862, “PubChem BioAssay data set” (2004)
